Assay results reported in the supplement of paper PMC9897528.

test system: Scedosporium aurantiacum CBS 136046; assay: growth inhibition relative to DMSO control (OD600); higher = more antifungal activity, active = 80 or more; extreme values may be limits of the assay; conditions: 5 µM; 72 h; 37 °C
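Further: conidia screened in RPMI 1640 medium under 5% CO2, growth read by spectrophotometer, medium with 0.5% DMSO serving as the untreated reference.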

Growth inhibition, inactive:
COc1cc(NCc2ccc3nc(N)nc(N)c3c2C)cc(OC)c1OC 0.273%, CC(C)Nc1nc2cc(Cl)c(Cl)cc2n1[C@H]1O[C@@H](CO)[C@H](O)[C@@H]1O 8.22%, C[C@@H](c1nc(-c2ccc(C#N)cc2)cs1)[C@](O)(Cn1cncn1)c1ccc(F)cc1F 60.6%, Cc1cccc(C)c1C(=O)Nc1nc(-c2ccccn2)cc2ccccc12 26.2%, CC1(C)CC(NC(=O)C(=O)Nc2ccc(Cl)cc2)CC(C)(C)N1 8.43%, NC(=O)c1ccc(I)c([N+](=O)[O-])c1 13.9%, CC(Cc1ccccc1)C(=O)Nc1ccc(Cl)cc1C(=O)O (stereo not drawn) 0%, CC(=O)NC[C@H]1CN(c2ccc(N3CCSCC3)c(F)c2)C(=O)O1 29.2%, COc1ccc(CNC(=O)C(NS(=O)(=O)c2ccc3nc(C)sc3c2)C(C)C)cc1 (stereo not drawn) 26.3%, CC(C)(C)c1ccc(OCCn2nc(C(=O)O)c3ccccc3c2=O)cc1 16.2%, CC#C[C@]1(O)CC[C@H]2[C@@H]3CCC4=CC(=O)CCC4=C3[C@@H](c3ccc(N(C)C)cc3)C[C@@]21C 11.4%, CC(C)N(c1cc(-c2ccccc2)sc1C(=O)O)C(=O)[C@H]1CC[C@H](C)CC1 16.1%, Cc1cc(C)n2nc(C(=O)NS(=O)(=O)c3c(C)cccc3OC(F)(F)F)nc2n1 0%, CC1CCc2c(N3CCC(O)CC3)c(F)cc3c(=O)c(C(=O)O)cn1c23 (stereo not drawn) 16.2%, NNC(=O)c1ccncc1 3.54%, Nc1nc(-c2ccccc2)nc2c1ncn2[C@@H]1O[C@H](COS(=O)(=O)NC(=O)c2ccccc2O)[C@@H](O)[C@H]1O 30%, Cc1ccccc1NC(=O)Nc1cccc([N+](=O)[O-])c1 12.4%, O=C(O)c1cc(-c2ccccc2)nc2ccccc12 12.6%, N#Cc1cc([N+](=O)[O-])ccc1Oc1ccccc1Cl 20.3%, C[C@H](c1cccc2ccccc12)N(C)Cc1ccccc1 14.5%, COc1ccc2c(c1)cc(CNC(=O)c1cc3ccccc3o1)n2CC(=O)O 17.7%, CCCC1(C2CC2)c2cc(Cl)ccc2NC(=O)N1C (stereo not drawn) 18.8%, O=C(NCc1ncc(C(F)(F)F)cc1Cl)c1c(Cl)cccc1Cl 0%, CCN(CC)S(=O)(=O)c1ccc(Cl)c(C(=O)Nc2sc3c(c2C#N)CCCC3)c1 25.7%, CC(C)(C)c1cc(CCC(=O)N2CCC2)cc(C(C)(C)C)c1O 11.9%, CCc1oc2ccccc2c1C(=O)c1ccc(O)cc1 35.1%, N[C@@H]1CN(c2c(F)cc3c(=O)c(C(=O)O)cn([C@@H]4C[C@@H]4F)c3c2Cl)CC12CC2 7.35%, COc1cc(Cc2cc(N)nc(N)n2)cc(OC)c1OC 11.7%, Oc1cc(-c2cccc3ccccc23)[nH]n1 7.34%, O=C(Nc1ccc(-c2ccccc2)cc1)C1=C(O)C(Cc2ccccc2)OC1=O (stereo not drawn) 45.3%, Cc1oncc1C(=O)Nc1ccc(C(F)(F)F)cc1 15.6%, CC(Oc1ccc(Cl)cc1Cl)C(=O)NCc1ccc2c(c1)OCO2 (stereo not drawn) 17.5%, OCCC#Cc1nc(-c2ccc(F)cc2)c(-c2ccncc2)n1CCCc1ccccc1 13.8%, CCOc1noc2cc(OCCC3CCN(c4ccc(C)nn4)CC3)ccc12 37.3%, O=C(Nc1nnc(-c2ccccc2)o1)c1ccc(F)cc1 31.3%, Cc1ccc(NC(=O)c2ccc(CN3CCN(C)CC3)cc2)cc1Nc1nccc(-c2cccnc2)n1 17.6%, Cc1c(CN(C)C(=O)/C=C/c2cnc3c(c2)C(C)(C)C(=O)N3)oc2ccccc12 19.3%, NC[C@H]1O[C@H](O[C@H]2[C@H](O)[C@@H](O[C@H]3O[C@H](CO)[C@@H](O)[C@H](N)[C@H]3O)[C@H](N)C[C@@H]2N)[C@H](N)C[C@@H]1O 15.5%
